Results published in PubChem BioAssay (EPA / NIEHS).
Active and inactive are the calls of the source. Rule for the calls: active = hit-call score of the fitted dose curve at least 0.9, where 1 is the maximum; inactive = score below 0.9.

Tests used:
Details in all cases: mRNA level, 48 h; actives raise or lower the signal
[1] = read-out: catalase (CAT), CAT (gene 847); experiment: LTEA_HepaRG_CAT: Life Technologies and Expression Analysis (LTEA) Assay for catalase (CAT) using HepaRG (AID 2283452)
How it was run: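 HepaRG cells in serum-free induction medium, 0.5% DMSO vehicle, exposed 48 h in duplicate over 8 half-log concentrations from 100 uM. CAT mRNA measured by qRT-PCR, normalized to ACTB, GAPDH, POLR2A; bidirectional fit versus DMSO.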

[2] = read-out: flavin-containing dimethylaniline monooxygenases 3 (FMO3), FMO3 (gene 2328); experiment: LTEA_HepaRG_FMO3: Life Technologies and Expression Analysis (LTEA) Assay for flavin-containing dimethylaniline monooxygenases 3 (FMO3) using HepaRG (AID 2283453)
How it was run: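 Differentiated HepaRG cells in serum-free induction medium, exposed 48 h in duplicate to 8 half-log concentrations up to 100 uM in 0.5% DMSO. FMO3 mRNA by qRT-PCR, normalized to ACTB, GAPDH, POLR2A; bidirectional fit vs DMSO.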

[3] = read-out: Cytochrome P450 (CYP1A1), CYP1A1 (gene 1543); experiment: LTEA_HepaRG_CYP1A1: Life Technologies and Expression Analysis (LTEA) Assay for Cytochrome P450 (CYP1A1) using HepaRG (AID 2283454)
How it was run: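 CYP1A1 transcript levels measured by Fluidigm qRT-PCR against three housekeeping genes, 48 h after chemical dosing of human HepaRG cells (highest concentration 100 uM, half-log steps, 0.5% DMSO vehicle). Gain or loss of signal fitted relative to DMSO.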

[4] = read-out: CFLAR gene, CFLAR (gene 8837); experiment: LTEA_HepaRG_CFLAR: Life Technologies and Expression Analysis (LTEA) Assay for CFLAR gene using HepaRG (AID 2283455)
How it was run: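 Differentiated HepaRG cells in serum-free induction medium were exposed 48 h in duplicate to eight half-log concentrations up to 100 uM in 0.5% DMSO; mRNA measured by TaqMan qRT-PCR, normalized to ACTB, GAPDH, POLR2A; bidirectional fitting versus DMSO.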

[5] = read-out: Forkhead box O1 (FOXO1), FOXO1 (gene 2308); experiment: LTEA_HepaRG_FOXO1: Life Technologies and Expression Analysis (LTEA) Assay for Forkhead box O1 (FOXO1) using HepaRG (AID 2283456)
How it was run: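 Differentiated HepaRG cells, in serum-free induction medium with 0.5% DMSO, exposed 48 h in duplicate to 8-point half-log series from 100 uM. FOXO1 mRNA measured by TaqMan qRT-PCR, normalized to ACTB, GAPDH, POLR2A; bidirectional fit versus DMSO.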

[6] = read-out: growth arrest and DNA damage 45 (GADD45A), GADD45A (gene 1647); experiment: LTEA_HepaRG_GADD45A: Life Technologies and Expression Analysis (LTEA) Assay for growth arrest and DNA damage 45 (GADD45A) using HepaRG (AID 2283458)
How it was run: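 Differentiated HepaRG cells exposed 48 h in serum-free induction medium to 8 concentrations, top 100 uM in half-log steps, 0.5% DMSO. GADD45A mRNA quantified by qRT-PCR, normalized to ACTB, GAPDH and POLR2A; bidirectional fit versus DMSO.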

[7] = read-out: Forkhead box O3 (FOXO3), FOXO3 (gene 2309); experiment: LTEA_HepaRG_FOXO3: Life Technologies and Expression Analysis (LTEA) Assay for Forkhead box O3 (FOXO3) using HepaRG (AID 2283459)
How it was run: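 Differentiated human HepaRG cells, 48 h post-plating, exposed in duplicate for 48 h in serum-free induction medium; 8-point half-log series from 100 uM in 0.5% DMSO. FOXO3 mRNA by TaqMan qRT-PCR, normalized to ACTB/GAPDH/POLR2A; bidirectional fit versus DMSO.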

[8] = read-out: ABC Transporter (ABCB1), ABCB1 (gene 5243); experiment: LTEA_HepaRG_ABCB1: Life Technologies and Expression Analysis (LTEA) Assay for ABC Transporter (ABCB1) using HepaRG (AID 2283460)
How it was run: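 HepaRG cells exposed in duplicate for 48 h in serum-free induction medium to eight half-log concentrations up to 100 uM in 0.5% DMSO. ABCB1 mRNA quantified by qRT-PCR, normalised to ACTB, GAPDH and POLR2A; fitted bidirectionally versus DMSO.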

[9] = read-out: growth arrest and DNA damage 45 (GADD45B), GADD45B (gene 4616); experiment: LTEA_HepaRG_GADD45B: Life Technologies and Expression Analysis (LTEA) Assay for growth arrest and DNA damage 45 (GADD45B) using HepaRG (AID 2283461)
How it was run: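 Transcript level quantified by Fluidigm TaqMan qRT-PCR with three housekeeping genes for normalization, analyzed for up- or down-regulation against 0.5% DMSO. HepaRG cultures dosed 48 h at eight half-log concentrations up to 100 uM, duplicates.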

[10] = read-out: ABC Transporter (ABCC3), ABCC3 (gene 8714); experiment: LTEA_HepaRG_ABCC3: Life Technologies and Expression Analysis (LTEA) Assay for ABC Transporter (ABCC3) using HepaRG (AID 2283462)
How it was run: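 Transcript level by TaqMan qRT-PCR, normalised to three housekeeping genes, fitted in both directions relative to vehicle. Chemicals tested in duplicate at eight half-log concentrations up to 100 uM for 48 h on HepaRG cells (0.5% DMSO).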

[11] = read-out: ABC Transporter (ABCB11), ABCB11 (gene 8647); experiment: LTEA_HepaRG_ABCB11: Life Technologies and Expression Analysis (LTEA) Assay for ABC Transporter (ABCB11) using HepaRG (AID 2283463)
How it was run: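 Differentiated human HepaRG cells in serum-free induction medium, dosed in duplicate for 48 h. Eight-point half-log series from 100 uM in 0.5% DMSO; ABCB11 mRNA by qRT-PCR, normalized to ACTB, GAPDH, POLR2A, fitted bidirectionally versus DMSO.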

[12] = read-out: ABC Transporter (ABCC2), ABCC2 (gene 1244); experiment: LTEA_HepaRG_ABCC2: Life Technologies and Expression Analysis (LTEA) Assay for ABC Transporter (ABCC2) using HepaRG (AID 2283464)
How it was run: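 Endpoint is ABCC2 transcript level from qRT-PCR, normalized to three housekeeping genes and fitted bidirectionally relative to DMSO. Human HepaRG cells received test chemical for 48 h at up to 100 uM (8 points, half-log steps, 0.5% DMSO), duplicate wells.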

[13] = read-out: Broad substrate specificity ATP-binding cassette transporter ABCG2 (Homo sapiens) (UniProt Q9UNQ0); experiment: LTEA_HepaRG_ABCG2: Life Technologies and Expression Analysis (LTEA) Assay for ABC Transporter (ABCG2) using HepaRG (AID 2283465)
How it was run: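 Differentiated HepaRG cells were exposed for 48 h in serum-free induction medium to 8 half-log concentrations, top 100 uM, in 0.5% DMSO. ABCG2 mRNA was measured by qRT-PCR, normalized to ACTB, GAPDH and POLR2A, with bidirectional fitting versus DMSO.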

[14] = read-out: ATP-citrate lyase (ACLY), ACLY (gene 47); experiment: LTEA_HepaRG_ACLY: Life Technologies and Expression Analysis (LTEA) Assay for ATP-citrate lyase (ACLY) using HepaRG (AID 2283466)
How it was run: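 Differentiated HepaRG cells exposed 48 h in serum-free induction medium to eight half-log concentrations up to 100 uM in 0.5% DMSO, duplicates. Transcript measured by Fluidigm TaqMan qRT-PCR, normalized to ACTB, GAPDH, POLR2A; bidirectional fit versus DMSO.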

[15] = read-out: Peroxisomal acyl-coenzyme A oxidase 1 (ACOX1) gene, ACOX1 (gene 51); experiment: LTEA_HepaRG_ACOX1: Life Technologies and Expression Analysis (LTEA) Assay for Peroxisomal acyl-coenzyme A oxidase 1 (ACOX1) gene using HepaRG (AID 2283467)
How it was run: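 HepaRG cells, plated 48 h then switched to serum-free induction medium, were exposed in duplicate for 48 h to 8-point half-log concentrations up to 100 uM in 0.5% DMSO. ACOX1 mRNA was measured by qRT-PCR, normalized to ACTB/GAPDH/POLR2A, and fitted bidirectionally versus DMSO.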

[16] = read-out: Alkaline Phosphatase, Placental (ALPP) gene, ALPP (gene 250); experiment: LTEA_HepaRG_ALPP: Life Technologies and Expression Analysis (LTEA) Assay for Alkaline Phosphatase, Placental (ALPP) gene using HepaRG (AID 2283468)
How it was run: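 ALPP transcript level, measured by qRT-PCR and normalized to three housekeeping genes (ACTB, GAPDH, POLR2A), after 48 h dosing of differentiated HepaRG in serum-free induction medium. Top concentration 100 uM with half-log dilutions (8 points, 0.5% DMSO, duplicates); bidirectional fitting relative to DMSO.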

[17] = read-out: Bcl-2 (BAD) gene, BAD (gene 572); experiment: LTEA_HepaRG_BAD: Life Technologies and Expression Analysis (LTEA) Assay for Bcl-2 (BAD) gene using HepaRG (AID 2283469)
How it was run: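 Differentiated HepaRG cells were exposed in duplicate in 0.5% DMSO for 48 h to eight-point half-log concentrations up to 100 uM. BAD mRNA was measured by Fluidigm TaqMan qRT-PCR, normalized to ACTB, GAPDH and POLR2A, and fitted bidirectionally against DMSO.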

[18] = read-out: Bcl-2 (BAX) gene, BAX (gene 581); experiment: LTEA_HepaRG_BAX: Life Technologies and Expression Analysis (LTEA) Assay for Bcl-2 (BAX) gene using HepaRG (AID 2283470)
How it was run: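 Differentiated HepaRG cells exposed 48 h in serum-free induction medium, eight half-log concentrations from 100 uM, in duplicate, 0.5% DMSO vehicle. BAX mRNA by TaqMan qRT-PCR, normalised to ACTB, GAPDH and POLR2A.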

[19] = read-out: adenosine kinase (ADK) gene, ADK (gene 132); experiment: LTEA_HepaRG_ADK: Life Technologies and Expression Analysis (LTEA) Assay for adenosine kinase (ADK) gene using HepaRG (AID 2283471)
How it was run: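 Read-out is ADK transcript level measured by qRT-PCR and normalised to three housekeeping genes. Cells are human HepaRG, dosed for 48 h at up to 100 uM in 0.5% DMSO. Gain or loss of signal is fitted against DMSO controls.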

Broad substrate specificity ATP-binding cassette transporter ABCG2 (Homo sapiens), sequence (Q9UNQ0 whole entry, looked up): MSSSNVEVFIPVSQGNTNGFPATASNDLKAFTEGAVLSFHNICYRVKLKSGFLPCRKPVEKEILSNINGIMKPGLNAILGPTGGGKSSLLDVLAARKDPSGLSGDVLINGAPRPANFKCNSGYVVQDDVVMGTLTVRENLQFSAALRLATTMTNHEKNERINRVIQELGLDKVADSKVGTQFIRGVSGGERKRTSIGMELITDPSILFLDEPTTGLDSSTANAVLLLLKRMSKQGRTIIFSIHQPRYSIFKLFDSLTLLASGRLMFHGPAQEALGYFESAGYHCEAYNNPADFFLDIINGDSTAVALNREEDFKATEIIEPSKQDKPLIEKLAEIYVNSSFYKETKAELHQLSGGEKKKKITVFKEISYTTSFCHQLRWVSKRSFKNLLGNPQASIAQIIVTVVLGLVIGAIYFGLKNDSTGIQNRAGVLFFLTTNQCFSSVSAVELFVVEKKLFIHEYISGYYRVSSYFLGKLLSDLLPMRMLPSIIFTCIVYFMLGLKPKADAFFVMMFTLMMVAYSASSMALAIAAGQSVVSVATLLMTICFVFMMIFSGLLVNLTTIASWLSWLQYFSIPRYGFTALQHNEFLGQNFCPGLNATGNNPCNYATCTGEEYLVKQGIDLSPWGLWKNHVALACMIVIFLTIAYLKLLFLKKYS

| SMILES | outcome [1] | outcome [2] | outcome [3] | outcome [4] | outcome [5] | outcome [6] | outcome [7] | outcome [8] | outcome [9] | outcome [10] | outcome [11] | outcome [12] | outcome [13] | outcome [14] | outcome [15] | outcome [16] | outcome [17] | outcome [18] | outcome [19] | AC50 [3] |
| --- | --- | --- | --- | --- | --- | --- | --- | --- | --- | --- | --- | --- | --- | --- | --- | --- | --- | --- | --- | --- |
| CCC(C)c1ccc(O)cc1 (configuration not stated) | inactive | inactive | inactive | inactive | inactive | inactive | inactive | inactive | inactive | inactive | inactive | inactive | inactive | inactive | inactive | inactive | inactive | inactive | inactive | – |
| CC(C)(C)OOC(=O)c1ccccc1 | inactive | inactive | – | inactive | inactive | inactive | inactive | inactive | inactive | inactive | inactive | inactive | inactive | inactive | inactive | inactive | inactive | inactive | inactive | 83.2 µM (active) |
| CCCCCCCCCCCCCN1CC(C)OC(C)C1 (configuration not stated) | inactive | inactive | – | inactive | inactive | inactive | inactive | inactive | inactive | inactive | inactive | inactive | inactive | inactive | inactive | inactive | inactive | inactive | inactive | 50 µM (active) |
